HT1080 IDH1KD tx: toxicity to HT-1080 IDH1 knockdown cells (counter line); Potency, µM (highest dose often 46.1 µM), for the others: top-dose activity, negative = toxicity, actives largely listed as cytotoxic; actives 2% (n = 360,000); AID 686971; HT-1080 IDH1 knockdown viability, ATP luminescence, 48 h;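 also: potency is read from the fitted curve at half-maximal effect; 0% = DMSO wells and -100% = cell-free medium wells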
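Assay cells: HT-1080 with IDH1 knockdown, 750 per well, RPMI/5% FBS. Exposure: 48 h at 37 °C following 2 h pre-incubation. Read: CellTiter-Glo luminescence; fitted concentration-response, curve class assigned.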
DT40 TDP1 CPT: DT40-hTDP1 cell growth loss with CPT; Potency, µM (doses to about 46.2 µM), for inactives: at the highest dose activity change, negative = growth inhibition, usual class: inhibitors; chicken DT40 Tdp1-/-;hTDP1 cells + 20 nM CPT, ATP luminescence, 48 h; actives 12% (n = 420,000); also: potency is read from the fitted curve at half-maximal effect; nearly all actives have a fitted effect of over 55% in size
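Chicken DT40 Tdp1-/- cells stably complemented with human TDP1 were seeded at 400 cells/well in medium containing 20 nM camptothecin, exposed to pin-transferred compounds, and grown at 37 °C for at least 48 hr. Viability was read as ATP luminescence.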
HT1080-NT tox: kills 2HG-producing HT-1080-NT fibrosarcoma cells. HT-1080-NT fibrosarcoma viability, CellTiter-Glo ATP luminescence, 48 h. Potency, µM (top dose mostly 46.1 µM), for inactives: at the top dose activity, negative = less viability, most hits filed as cytotoxic. actives 1.6% (n = 360,000). AID 686970;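 also: NT is the 2HG producing partner of a matched IDH1 knockdown line; potency is read from the fitted curve at half-maximal effect; 0% = DMSO-treated cells and -100% = media-only wells without cells; nearly all actives have a fitted effect of over 55% in size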
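Compounds were tested in concentration-response format on HT-1080-NT cells for 48 hours at 37 degrees C. Cell viability came from CellTiter-Glo luminescence; curves were classified by r2, response magnitude and activity.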
IL-1B inflam inh: inhibitors of inflammasome signaling (IL-1 beta secretion). activity change, % at 57.5 µM. actives 4.7% (n = 360,000). THP-1 LPS/ATP IL-1B secretion, AlphaLISA, 16 h; hits give low values; in the data active = activity change below about -50%; inconclusive = mostly about -30% to -49%
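THP-1 cells pretreated 1 hr with compounds (up to 57.5 uM final), then stimulated with LPS (250 ng/mL final) plus ATP (1.25 mM final); secreted IL-1B measured by AlphaLISA after 16 hr, decreased signal indicating inhibition.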
TDP1 cell noCPT: qHTS for Inhibitors of human tyrosyl-DNA phosphodiesterase 1 (TDP1): qHTS in cells in absence of CPT; DT40 Tdp1-/- hTDP1 cells, no CPT, ATP luminescence, 48 h; Potency, µM (highest dose often 46.2 µM), inactives show at the highest dose activity change, negative = growth inhibition, actives largely listed as inhibitors; actives 15% (n = 420,000); AID 686978, 2013; also: potency is read from the fitted curve at half-maximal effect; nearly all actives have a fitted effect of over 55% in size
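Chicken DT40 Tdp1-/- cells stably complemented with human TDP1 were seeded at 400 cells/well with DMSO in place of 20 nM camptothecin. After compound pinning, cells grew at least 48 hr at 37 °C; viability read by CellTiter-Glo luminescence.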
Active calls of the source: *; ? = inconclusive; / = no result given; ! = a repeat was not active; [ ] = remark or other dose. This is a sample that favours compounds with a hit; in the whole collection about 19% have one here. Unless noted, calls follow the shape of the dose curve; as a rule, active = well fitted curve in the direction sought with a large enough effect; inconclusive = small, poorly fitted or top-dose-only effect, or another doubt; inactive = no such curve, though single readings can be large; an effect the other way counts as inactive or inconclusive. Unless noted, % is scaled to controls: 0 for no effect and ±100 for the full control effect.

SMILES	HT1080 IDH1KD tx	DT40 TDP1 CPT	HT1080-NT tox	IL-1B inflam inh	TDP1 cell noCPT
Cc1cccc(NC(=O)Cn2cc(C=O)c3ccccc32)c1	-8%	?	2%	63	?
Cc1ccc(CNc2ncnc3sc(C(=O)N4CCC[C@H]4C(N)=O)c(C)c23)o1	/	0%[9.04 µM]	/	/	-29%
COc1ccccc1N1CCN(c2ccnc3cc(Cl)ccc23)CC1	7.3µM*	2.6µM*	3.7µM*	40	4.6µM*
Cc1cc(C(=O)Cn2nnc(-c3ccc(Cl)cc3)n2)c(C)n1CC1CCCO1 (stereo not drawn)	0%	12µM*	?	-71*	?
Cc1nnc(N=c2ssnc2Cl)o1	-3%	1µM*	1%	-15	1µM*
CC(=O)Nc1ccccc1-c1nc2ccc(C(=O)N3CCN(c4cc(C)ccc4C)CC3)cc2[nH]c1=O	8%	?	20%	-4	15µM*
COc1ccccc1N1CCN(C(=O)c2sc3nc(-c4ccc(F)cc4)cn3c2C)CC1	-13%	23µM*	-15%	?	16µM*
O=C(NN1C(=O)c2ccc3c4c(ccc(c24)C1=O)CC3)c1ccc(Br)cc1	-1%	?	-7%	-3	-23%
CC12CCC(CC1O)C2C(=O)O (stereo not drawn)	7%	7%	6%	-26	-4%
CCNc1ncc2nc(-c3cccs3)c(=O)n(-c3ccc(OC)cc3)c2n1	/	-15%	/	/	?
COC(=O)c1ccc(NC(=O)N2CCc3c([nH]c4ccccc34)C2c2ccc(C)cc2)cc1 (stereo not drawn)	/	?	/	/	5.8µM*
C1CCCCCC2(CCCCC1)OCC(CN1CCOCC1)O2 (stereo not drawn)	-6%	?	1%	7	23µM*
COc1cccc(NC(=O)CSc2nc3ccccc3c(=O)n2Cc2cccs2)c1	-1%	21µM*	10%	0	?
CN(CC(=O)Nc1ccc(Cl)c(C(F)(F)F)c1)C(=O)C1(c2ccccc2)CC1	-26%	?	-24%	-57*	16µM*
CSCC(=O)N1CCCC(CNC(=O)c2ccc(-c3ccccc3)cc2)C1 (stereo not drawn)	0%	23µM*	-10%	-8	23µM*
Cc1ccccc1Cn1c(SCc2ccc(C(=O)NCc3cccs3)cc2)nc2ccncc21	/	21µM*	/	/	18µM*
O=C1CCCc2[nH]c(=O)c(C(=O)NCc3ccccc3)cc21	/	-19%	/	/	-19%
CC1(C)Cc2c(sc(NC(=O)Cc3ccccc3)c2C#N)C(C)(C)N1	-16%	?	-16%	-4	?
O=C(Cc1cccc2ccccc12)N1CCN(c2ncccn2)CC1	10%	1%	17%	18	-13%
Cc1cc(N)n(-c2ccc3ccccc3c2)n1	7%	-16%	-17%	14	-2%
CN(C)C(=O)CCc1ccc2c3c([nH]c2c1)[C@]1(C)[C@@H](C(=O)N2CCCCC2)C[C@H](CC(=O)NCCCn2ccnc2)C(=O)N1CC3	0%	4%	2%	-19	-6%
Cc1c(C(=O)NCc2ccccc2Cl)sc2ncnc(NCC3CCCO3)c12 (stereo not drawn)	/	-4%[9.04 µM]	/	/	-7%
O=C(O)c1nn(-c2ccccc2)nc1-c1nn(-c2ccccc2)nc1C(=O)O	15%	-7%	11%	3	1%
O=C(NCc1nnc2n1CCN(Cc1cc(F)cc(F)c1)CC2)c1cccc(F)c1	/	4.1µM*	/	/	4.6µM*
COc1ccccc1OCc1nc(-c2cccc([N+](=O)[O-])c2)no1	-4%	-23%	-2%	-10	?
O=C(C1CC1)N1CCc2cc(S(=O)(=O)NCC3COc4ccccc4O3)ccc21 (stereo not drawn)	-19%	?	-12%	-8	15µM*

Compound activity deposited in PubChem BioAssay by National Center for Advancing Translational Sciences (NCATS).
